The list is not random: actives were taken first. Their share in the collection is about 7.3%.
HCV inhibitor = HCV inhibition. Huh7.5.1 HCVcc-Cre infection, luciferase reporter, 44 h. Potency, µM (titrated, usually from 41.8 µM), inactives show at the highest dose activity change, negative = inhibition, hits mostly inhibitors. 3.4% of 340,000 active. AID 651820; active means well fitted inhibition curve with a large enough effect; inconclusive means small, poorly fitted or top-dose-only effect, or another doubt; inactive means no such curve, though single readings can be large or run the other way; further: potency means the concentration at half of the fitted maximal effect
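Infectious HCV cell culture screen: compound-treated cells (1,000/well, pre-plated 4 h) are infected with HCVcc-Cre at roughly 0.5 moi and grown 44 h. Infection is quantified by luciferase signal after 15 min substrate incubation at room temperature.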
Vaccinia mCherry = inhibitors of vaccinia virus infection (mCherry reporter signal). Vaccinia virus mCherry reporter infection, fluorescence. 0.63% of 310,000 active. Potency, µM (highest dose often 36.5 µM), inactives show top-dose activity change, negative = inhibition, actives largely listed as inhibitors; calls by dose curve; tested in A549 cells; further: potency means the concentration at half of the fitted maximal effect; nearly all actives have a fitted effect of over 35% in size
HCMV antiviral = human cytomegalovirus inhibition. HFF cells, HCMV-luciferase reporter, 72 h; stronger effect = lower value. activity change, negative = inhibition, % at 57.5 µM. 4.5% of 410,000 active; in the data active means activity change below about -60%; inconclusive means no clear call, values can overlap the other calls; inactive means above about -39%
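HFF cells seeded 16 h at 37C, treated with compounds, infected with luciferase-reporter HCMV at MOI 1 PFU/cell; luciferase read at 72 h post infection, normalized to buffer-only and Salinomycin controls.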
FMDV inh = foot and mouth disease virus antiviral activity; 1.2% of 410,000 active; FMDV antiviral cell-based qHTS; Potency, µM (top dose mostly 57.9 µM), for the others: top-dose activity change, negative = inhibition, hits mostly inhibitors; AID 1159524; calls by dose curve; tested in HEK293T cells; further: read-out not given here; potency means the concentration at half of the fitted maximal effect; nearly all actives have a fitted effect of over 45% in size
Vaccinia Venus = vaccinia inhibition (Venus reporter). Vaccinia virus Venus reporter expression, fluorescence. Potency, µM (highest dose often 36.5 µM), without a hit: at the highest dose activity change, negative = inhibition, most hits filed as inhibitors. 0.46% of 330,000 active. AID 720580; calls by dose curve; tested in A549 cells; further: potency means the concentration at half of the fitted maximal effect; nearly all actives have a fitted effect of over 30% in size
* marks the source's active call; other numbers are inactive results; i = inactive; ? = inconclusive; / = no result shown; [ ] = remark or other dose. On the % scale 0 is the no-effect control and ±100 the full control effect.

SMILES	HCV inhibitor	Vaccinia mCherry	HCMV antiviral	FMDV inh	Vaccinia Venus
Cn1cccc1-c1cc(C(=O)N/N=C/c2cc(Br)ccc2O)[nH]n1	5µM*	?	-95*	-13%	-10%
CCc1ccc2c(COC(=O)c3n[nH]c4ccccc34)cc(=O)oc2c1	10µM*	-29%	94	7%	?
Cc1nc(SCC(=O)O)c2oc3ccccc3c2n1	8%	/	14	19%	/
CCNC(=O)c1ccccc1SCc1ccccc1	4%	-24%	?	2%	-4%
C=CC[n+]1c(/C=C2\C=Cc3cc(C)ccc3N2CC)ccc2ccccc21	2.5µM*	/	-102*	?	/
O=C(Nc1ccc([N+](=O)[O-])cc1)Nc1ccc2c(c1)OCCO2	?	?	-13	-9%	-12%
O=C1NC(=S)NC(=O)C1=Cc1cccc2cc3ccccc3cc12	10µM*	?	-94*	10µM*	11µM*
Cc1ccc(C)c(COC(=O)c2cc(S(=O)(=O)N3CCCCC3)ccc2N2CCOCC2)c1	0%	?	-8	-27%	-28%
CCCSCC(=O)Nc1ncc2c(n1)-c1ccccc1CC2	-21%	i	-95*	18%	-6%
CC1CCN(S(=O)(=O)c2ccc3c(c2)N(CC(=O)O)C(=O)CO3)CC1	/	-4%	-23	?	-20%
O=S1(=O)N[C@@H](Cc2ccccc2)COc2cccc(NCCO)c21	/	/	-17	/	/
Cc1nc2cc(NC(=O)Nc3ccc(N4CCOCC4)cc3)ccc2n1C	18%	-2%	-63*	-3%	-4%
CSc1nc(-c2ccccc2)c(C#N)c(=O)[nH]1	5%	-13%	-24	-17%	-2%
CCC(C)C1NC(=O)C2CCCN2C(=O)C(CC(C)C)OC(=O)CCNC(=O)C(C)N(C)C(=O)C(C(C)C)N(C)C1=O (centres undefined)	?	-26%	-87*	-20%	-28%
CC(=O)c1c(C)oc2ccc(N(C(C)=O)S(=O)(=O)c3ccc(Cl)c([N+](=O)[O-])c3)cc12	5%	/	10	35µM*	-6%
CCOc1ccc(S(=O)(=O)N2CCOCC2)cc1NC(=O)CSCc1c(C)noc1C	?	-1%	-10	0%	-15%
CS(=O)(=O)Nc1cccc(-c2cncnc2Nc2ccc(F)cc2)c1	/	/	/	-17%	/
COc1ccc(C(C(=O)NCC2CCCO2)N(Cc2cccs2)C(=O)c2snc(C(N)=O)c2N)cc1 (centres undefined)	?	1%	-101*	-10%	24%
CSc1ncc2[nH]c(C(O)c3ccccc3)nc2n1 (centres undefined)	?	-10%	-39	-10%	-23%
COCCn1c(-c2cccc([N+](=O)[O-])c2)nc2c1c(=O)[nH]c(=O)n2Cc1ccccc1	-19%	-9%	-87*	-14%	-5%
Cc1cccc(C)c1NC(=O)CCCSc1nnc(-c2ccc(Cl)cc2)n1-c1ccccc1	?	13µM*	-80*	14µM*	?
Cc1nc(N2CCOCC2)c2c(C(=O)N3CCN(c4cc(Cl)ccc4C)CC3)c(C)oc2n1	/	-11%	-9	-18%	-24%
Cc1[nH]c2ccccc2c1/C=C/C(=O)c1ccccc1	?	?	38	24%	-12%
Cc1ccc2oc(-c3ccc(Cl)cc3)c(O)c(=O)c2c1	/	-12%	-77*	29%	-13%
O=C(CSc1nc(-c2ccco2)cc(C(F)(F)F)n1)NN1CCOCC1	-17%	-9%	1	-7%	-6%
SMILES	HCV inhibitor	Vaccinia mCherry	HCMV antiviral	FMDV inh	Vaccinia Venus
CC(C)(C)n1cc(C(=O)c2ccc3ccccc3c2O)cn1	-28%	-11%	?	16µM*	-3%
Clc1cccc(Nc2nc(-c3cccnc3)cs2)c1	2.8µM*	/	75	-2%	/
CCCCn1c(CN(C)Cc2ccccc2)nc2c1c(=O)n(C)c(=O)n2C	11µM*	/	?	?	/
Cc1noc(C)c1-c1ccc(C(=O)NCc2cccs2)c2occc12	/	i	48	32%	-11%
COc1ccc(C2CC(c3ccccc3)=NN2S(=O)(=O)c2ccc(C)cc2)c(OC)c1 (centres undefined)	?	-25%	-63*	60%	-19%
COc1cccc(O)c1CN1CCC(C(=O)Nc2ccc(Oc3cccnc3)cc2)CC1	?	i	?	-10%	-17%
CCOC(=O)N1CCN(C(=O)COC(=O)CNC(=O)c2ccc(OCC)c(OCC)c2)CC1	?	i	-12	-17%	9%
Nc1c(N(CCC2=CCCCC2)C(=O)COc2ccc(F)cc2Cl)c(=O)[nH]c(=O)n1Cc1ccccc1	?	/	-98*	?	/
CCOc1ccc(S(=O)(=O)Nc2cc(SCC(=O)O)c(O)c3ccccc23)cc1	10µM*	/	9	?	/

Screening data: PubChem, National Center for Advancing Translational Sciences (NCATS)
